From PubChem BioAssay
Vif-A3F inh: blocks the Vif interaction with APOBEC3F; HeLa A3F-eYFP + Vif (tagged APOBEC3F with the HIV-1 protein that degrades it), YFP fluorescence increase; Potency, µM (highest dose often 46.1 µM), without a hit: at the top dose activity, negative = active; actives 0.2% (n = 390,000); further: potency means the concentration at half of the fitted maximal effect; % of control where 0% means no effect; nearly all actives have a fitted effect of over 65% in size
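HeLa cells stably expressing Vif plus C-terminally eYFP-tagged A3F were seeded, incubated overnight at 37 deg C, dosed with compound, incubated overnight again at 37 deg C. Yellow fluorescence (Ex 488/Em 500-530) reported blocked Vif-mediated A3F-eYFP degradation.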
MBNL1-CUG inh: blocks human MBNL1 binding to CUG repeat RNA; actives 0.036% (n = 280,000); Potency, µM (titrated, usually from 57.5 µM), without a hit: at the highest dose activity change, negative = inhibition, most hits filed as inhibitors; TR-FRET MBNL1-His/biotin-(CUG)12 binding, 665/545 ratio; Q9NR56; AID 2675; active means well fitted inhibition curve with a large enough effect in the signal ratio, with a control signal flat, not every such curve was filed as active; inconclusive means small, poorly fitted or top-dose-only effect, or effect the other way, or a change in a side signal; inactive means no such curve, though single readings can be large or run the other way; the % refers to the signal ratio; further: potency means the concentration at half of the fitted maximal effect; on the % scale 0 is the no-effect control and ±100 the full control effect
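Compounds (final 92 nM to 58 uM) are added to His-tagged MBNL1 and biotin-(CUG)12, then terbium anti-His antibody and streptavidin-XL665 (5 nM final). After 60 min at room temperature, the 665/545 nm ratio is read.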
TSG101-PTAP inh: blocks PTAP/TSG101 interaction to inhibit HIV-1 budding; Q99816; Fluorescence polarization, FITC-PTAP peptide / Tsg101 binding; Potency, µM (titrated, usually from 115 µM), without a hit: at the highest dose activity change, negative = inhibition, usual class: inhibitors; 340,000 tested, under 10 active; active means well fitted inhibition curve with a large enough effect in the main read-out, with a control signal flat, not every such curve was filed as active; inconclusive means small, poorly fitted or top-dose-only effect, or effect the other way, or a change in a side signal; inactive means no such curve, though single readings can be large or run the other way; further: potency means the concentration at half of the fitted maximal effect; % of control where 0% means no effect
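Compounds were pin-transferred onto Tsg101 binding domain (10 uM final) in HEPES pH 7.5 buffer, then FITC-PTAP peptide was added at 50 nM final. After 20 min at RT, polarization reported peptide displacement across a qHTS concentration series.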
Epigenetic derep: regulators of epigenetic silencing causing reporter derepression in mouse cells; AID 1865; Potency, µM (top dose mostly 53.9 µM), for inactives: top-dose GFP activation, most hits filed as activators; actives 0.2% (n = 280,000); murine LDR cells, GFP reporter derepression, 30 h; further: potency means the concentration at half of the fitted maximal effect; % of control where 0% means no effect; nearly all actives have a fitted effect of over 60% in size
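Derepression of a silenced CMV-GFP reporter in murine LDR cells is scored by enumerating GFP-positive cells with a laser-scanning microplate cytometer after 30 hours of treatment at 37 C.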
Vif-A3G inh: Vif-A3G binding inhibition. Q9HC16. AID 602310. Potency, µM (series often up to 46.1 µM), without a hit: top-dose activity, negative = active, usual class: inhibitors. HeLa A3G-eYFP + Vif (tagged APOBEC3G with the HIV-1 protein that degrades it), YFP fluorescence, overnight. actives 0.076% (n = 410,000); further: potency means the concentration at half of the fitted maximal effect; on the % scale 0 is the no-effect control and ±100 the full control effect; nearly all actives have a fitted effect of over 60% in size
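HeLa cells stably expressing Vif and C-terminally eYFP-tagged A3G, seeded overnight at 37 deg C, then exposed to compound by pintool overnight at 37 deg C. Rise in yellow fluorescence (Ex 488/Em 500-530, Acumen) marks blocked Vif-driven A3G degradation.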
CBFb-RUNX1 inh: inhibitors of human CBF-beta and RUNX1 interaction; Potency, µM (highest dose often 59.8 µM), without a hit: at the top dose activity, negative = inhibition, actives largely listed as inhibitors; Q01196+Q13951; AlphaScreen CBFb-His/RUNX1-biotin binding, biochemical; AID 1477; 230,000 tested, under 10 active; further: % of control where 0% means no effect
Target sequence (Q01196 whole entry, looked up): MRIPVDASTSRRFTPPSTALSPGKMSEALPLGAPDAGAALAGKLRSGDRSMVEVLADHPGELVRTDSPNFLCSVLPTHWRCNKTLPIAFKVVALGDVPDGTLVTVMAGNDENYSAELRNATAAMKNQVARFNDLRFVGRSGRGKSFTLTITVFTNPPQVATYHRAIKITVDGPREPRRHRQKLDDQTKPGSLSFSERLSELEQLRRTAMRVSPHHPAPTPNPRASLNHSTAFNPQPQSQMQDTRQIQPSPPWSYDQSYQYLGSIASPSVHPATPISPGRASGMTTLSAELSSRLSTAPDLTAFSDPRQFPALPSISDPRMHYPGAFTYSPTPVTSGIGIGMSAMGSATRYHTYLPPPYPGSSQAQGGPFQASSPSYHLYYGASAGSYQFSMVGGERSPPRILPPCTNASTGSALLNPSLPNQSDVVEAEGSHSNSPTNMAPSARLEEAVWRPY
Target sequence (Q13951 whole entry, looked up): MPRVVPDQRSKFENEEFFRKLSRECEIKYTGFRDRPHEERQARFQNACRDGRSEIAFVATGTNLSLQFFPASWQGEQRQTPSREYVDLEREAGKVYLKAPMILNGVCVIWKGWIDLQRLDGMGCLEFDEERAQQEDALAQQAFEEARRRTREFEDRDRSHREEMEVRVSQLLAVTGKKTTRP
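CBF-beta (His) and RUNX1 (biotin), 30 nM each; 20 min preassociation; + compound, 15 min; + beads 50 ng each (Ni, streptavidin), 90 min; RT; AlphaScreen read.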
Numbers without * were called inactive; ? = inconclusive; nt = no result given; [ ] = another dose, or the depositor's remark. A selection: hits, their analogues and other compounds. The true share with any hit is near 0.37%. Unless noted, the call rests on the fitted dose curve; in most records, active means well fitted curve in the direction sought with a large enough effect; inconclusive means small, poorly fitted or top-dose-only effect, or another doubt; inactive means no such curve, though single readings can be large; an effect the other way counts as inactive or inconclusive.

SMILES | Vif-A3F inh | MBNL1-CUG inh | TSG101-PTAP inh | Epigenetic derep | Vif-A3G inh | CBFb-RUNX1 inh
O=C(Cc1ccc[nH]c1=O)c1ccc(F)cc1 | nt | nt | nt | nt | 0.9% | nt
COc1cc(/C=C(\C#N)c2nc3ccccc3[nH]2)ccc1OCc1ccccc1F | 22.4µM* | nt | nt | 13.0% | ? | nt
Cc1c2ccccc2nc2c(F)c(NCCO)c(F)c(F)c12 | ? | 20.2% | ? | -1.1% | ? | -0.3%
CCOc1ccc(NC(=O)/C(C#N)=C\c2ccc(N3CCCC3)c(C)c2)cc1 | 11.2µM* | nt | ? | nt | ? | nt
N#C/C(=C\c1ccc(-c2cccc(Cl)c2)o1)C(=O)Nc1cccc(C(F)(F)F)c1 | ? | nt | nt | 11.2µM* | 1.7% | nt
C[N+]1(CC(=O)c2ccc(I)cc2)CCOCC1 | nt | nt | nt | nt | 0.9% | nt
O=c1cc(/C=C/c2ccc([N+](=O)[O-])cc2)c2ccccc2[nH]1 | nt | nt | nt | nt | 0.2% | nt
Cc1ccc(O)c(NC(=S)NC(=O)/C=C/c2ccco2)c1 | 3.2% | 11.9% | -0.6% | 1.1% | ? | ?
CCCCCCCCCC[n+]1cccc2cc(Br)ccc21 | nt | nt | nt | nt | -18.2% | nt
Cc1cc(N2CCN(C)CC2)nc2ccc(NC(=S)NCCCN3CCc4ccccc4C3)cc12 | 13.5% | ? | -5.0% | 2.1% | -0.3% | 7.9%
O=C(O)CCc1cccc2ccccc12 | nt | nt | nt | nt | 2.1% | nt
O=C1/C(=C/c2ccc(O)cc2)SC(=S)N1CC1CCCO1 (stereo not given) | 22.4µM* | nt | 21.6% | 6.8% | -1.1% | 1.9%
CCN1C(=O)/C(=C/C=C2/Sc3ccc4ccccc4c3N2CCO)SC1=S | 15.9% | nt | -0.4% | 1.0% | 0.4% | -7.9%
O=[N+]([O-])c1ccc(N2CCN(Cc3ccccc3)CC2)c2c1no[n+]2[O-] | ? | nt | nt | nt | 7.94µM* | nt
N#C/C(=C\c1ccc(N2CCOCC2)o1)c1ccccc1 | ? | 16.4% | 15.0% | 11.2µM* | ? | ?
COc1ccc(Oc2nc3c(C)cccn3c(=O)c2/C=C(\C#N)c2nc3ccccc3[nH]2)cc1 | nt | nt | nt | 3.98µM* | nt | nt
CN1C(=O)N(C)c2ccc(Br)c3cccc1c23 | 0.3% | 3.0% | -1.7% | nt | -2.3% | nt
CCCCCCc1cc2cc(-c3nnc(-c4ccc(C)cc4)o3)c(=O)oc2cc1O | ? | nt | nt | 2.24µM* | ? | nt
COc1cc(/C=C2\SC(=S)N(NC(=O)c3ccccc3O)C2=O)ccc1O | 11.2µM* | ? | 4.6% | nt | -10.2% | nt
CC[n+]1ccnc2ccccc21 | nt | nt | nt | nt | -21.8% | nt
Cc1cc(Br)ccc1SCC(=O)OC/C(O)=C(\C#N)c1nc2ccccc2[nH]1 | 25.1µM* | -7.3% | 11.1% | 15.1% | -5.9% | 0.4%
O=C(Nc1cc(F)ccc1F)c1cnn2c1NC(=C1CC1)C=C2C(F)F | nt | nt | nt | nt | 1.7% | nt
CC1NC(=O)C(N)CNC(=O)C(C2CCN=C(N)N2)NC(=O)/C(=C/NC(N)=O)NC(=O)C(CNC(=O)CC(N)CCCN)NC1=O (stereo not given) | nt | nt | nt | nt | nt | 26.8%
N#Cc1ccccc1NC(=O)CSc1nc(-c2ccccc2)cc(C(F)(F)F)c1C#N | 11.2µM* | nt | nt | 12.6µM* | -29.9% | nt
CC12CC3CC(C)(C1)CC(C(=O)NC(=S)N1CCOCC1)(C3)C2 | 2.4% | -6.7% | -4.2% | 0.9% | 10µM* | 6.7%
Cc1ccc(N=C2NC(=O)/C(=C\c3ccco3)S2)cc1 | 0.3% | 26.5% | -0.4% | 1.1% | -5.6% | ?
CCCN1C(=O)S/C(=C\c2ccc(N3CCOCC3)o2)C1=O | ? | -11.3% | ? | 11.2µM* | ? | -8.1%
C=CCN1C(=O)/C(=C/c2ccc(O)c(OC)c2)S/C1=N/c1nccs1 | 31.6µM* | ? | 15.9% | 1.9% | ? | 1.8%
